The record followed here is PubChem BioAssay (NCATS).

Records with an inconclusive call do not appear. A call without a number means that no potency is given here. Activity calls are given as the source filed them. Calls follow the shape of the dose curve; as a rule, active = well fitted inhibition curve with a large enough effect; inconclusive = small, poorly fitted or top-dose-only effect; inactive = no such curve, though single readings can be large or run the other way.
Potency is read from the fitted curve at half-maximal effect.

A short description of this assay: Tertiary RLuc qRT-PCR qHTS assay for Zika virus inhibitors (AID 1347169). Also: nearly all actives have a fitted effect of over 55% in size. As to conditions: infected Vero cells, reporter luminescence, 48-72 h; series mostly up to 1.74 µM. An excerpt:
Avindra Nath, Ph.D., National Institute of Neurological Disorders and Stroke (NINDS), Bethesda, MD
Radhakrishnan Padmanabhan, Ph.D., Georgetown University (GU), Washington D.C.
Zika Virus causes congenital defects, including microcephaly and is associated with Guillain-Barre syndrome, eningoencephalitis and myelitis in infected adult. […] Using a target-based approach, we hope to establish a screening paradigm to uncover novel, cell-active NS2B-NS3 protease (Zika Virus) specific inhibitors from NCATS' collection of small molecules using qHTS.
Four assay panel was created to identify potential Zika Virus inhibitors. Namely, (1) GU unlinked NS2B-NS3 AMC tagged protease qHTS, (2) GU unlinked NS2B-NS3 Rhodamine tagged protease qHTS, (3) NINDS linked NS2B-NS3 AMC tagged protease qHTS, (4) NINDS linked NS2B-NS3 Rhodamine tagged protease qHTS. Identified inhibitors were re-acquired and tested against secondary confirmatory, orthogonal, and counterscreens to exclude nonspecific inhibition.
Early Translation Branch (ETB)
National Center for Advancing Translational Sciences (NCATS), Rockville, MD
National Institute of Health (NIH), Bethesda, Maryland
1536-well recombinant virus ZIKV-RLuc (Cambodian) Assay:
For a follow-up assay, we adapted a high throughput orthogonal assay in 1536-well plate format to use the recombinant virus ZIKV-RLuc, in Vero cells. Briefly, three microL of Vero cells derived from a green monkey cell line, were dispensed Multidrop Dispenser into a solid bottom white 1,536-well plate at a concentration of 1,000 cells per well. The plate was incubated overnight in a CO2 incubator at 37 degrees C. Compounds were delivered as a 23 nL DMSO solution by Kalypsys pintool transfer. Following compound transfer, 2 microL of ZIKV-RLuc was added at an MOI of 1-2 and incubated in a CO2 incubator for 48-72 hrs at 37 degrees C. After sufficient incubation of infected cells in test plates, live cell Renilla luciferase substrate (Promega) was added. The luminescence signal was measured after 1-1.5 hrs exposure to substrate in ViewLux reader.
As to `O=C(O)c1cc(NCc2cc(O)ccc2O)ccc1O`, the Potency entry is “inactive”. To `CC(=O)Nc1ccc(S(=O)(=O)O)c2cc(S(=O)(=O)O)c(N=Nc3ccc(N=Nc4ccc(S(=O)(=O)O)cc4)c4ccc(S(=O)(=O)O)cc34)c(O)c12` belongs “inactive”.

Take `O=C(OCC#CCSc1nnc(-c2cccc3ccccc23)o1)c1cc(F)c(F)c(F)c1`: the Potency entry was “inactive”. Turning to `N#Cc1ccc(OCC2CN(Cc3cccc(C(F)(F)F)c3)C(=O)c3c(ccnc3-c3ccc(OCC(=O)O)cc3)O2)cc1` (stereo not given), the Potency result was “inactive”. To `COc1ccc(NS(=O)(=O)c2ccc3c(c2)[C@H]2C=CC[C@H]2[C@@H](c2ccc(C(=O)O)cc2)N3)cc1` belongs “inactive”; to `O=C(OCC#CCSc1nnc(-c2ccccc2Cl)o1)c1ccc(F)cc1`, “inactive”; to `O=C(OCc1cc(=O)n2nc(C3CC3)sc2n1)c1ccc(NC(=O)c2ccccc2F)cc1`, “inactive”. To `O=C(O)c1ccc(-c2cccc(C(F)(F)F)c2)cc1` belongs “inactive”. To `Fc1cc(C2=Nn3c(COc4ccc(Cl)cc4Cl)nnc3S/C2=C\c2ccc(-c3ccc(Cl)cc3)o2)c(Cl)cc1Cl` belongs “inactive”; to `COC(=O)c1ccc(NC(=O)CSc2ccc(-c3sc(-c4ccccc4)nc3C)nn2)cc1`, “inactive”; to `Cc1ccc(NC(=O)c2ccc3c(O)c(S(=O)(=O)c4ccccc4)c(=O)[nH]c3c2)cc1Cl`, “inactive”. For the molecule `CCOc1nc2cccc(C(=O)OC(C)OC(=O)OC3CCCCC3)c2n1Cc1ccc(-c2ccccc2-c2nn[nH]n2)cc1` (stereo not given), the Potency is 14.7 µM (active). For the molecule `CC(C)c1nn2c(=O)cc(COC(=O)c3ccc(NC(=O)c4ccccc4Cl)cc3)nc2s1`, the Potency result is “inactive”. To `Clc1cc(OCc2nnc3sc(Cc4ccccc4)nn23)c(Cl)cc1OCc1nnc2sc(Cc3ccccc3)nn12` belongs “inactive”. On to `Cc1ccc(NC(=O)c2ccc3c(O)c(S(=O)(=O)c4ccc(Cl)cc4)c(=O)[nH]c3c2)cc1`, for which the Potency entry is “inactive”. The result for `CCOC(=O)c1ccccc1NC(=O)CSc1ccc(-c2sc(-c3ccccc3)nc2C)nn1` reads “inactive”.

Take `CC1CCN(C(c2ccc(F)cc2)c2ccc(C(C)C(=O)O)cc2-c2ccc(C(F)(F)F)cc2)CC1` (stereo not given): the Potency was 6.58 µM (active).

For the molecule `Cc1cccc(OCC(=O)Nc2ccc(C(=O)OCc3cc(=O)n4nc(C5CC5)sc4n3)cc2)c1`, the Potency entry was “inactive”. To `CN(Cc1ccc(C(=O)O)cc1)c1ccc(OCc2c(-c3c(Cl)cccc3Cl)noc2C2CC2)nc1C(F)(F)F` belongs 13.1 µM (active); to `COC(=O)c1ccc([C@H]2Nc3ccc(S(=O)(=O)Nc4ccc(C)cc4)cc3[C@H]3C=CC[C@H]32)cc1`, “inactive”; to `O=c1oc2ccc3ccccc3c2cc1-c1nnc(Nc2cccc(C(F)(F)F)c2)s1`, “inactive”.

Take `CCOC(=O)c1ccc(NC(=O)Cn2nnc(-c3ccc(C(F)(F)F)cc3)n2)cc1`: the Potency result is “inactive”. Regarding `O=C(Nc1ccccc1C(=O)OCc1cc(=O)n2c3c(sc2n1)CCCC3)c1ccc(F)cc1`, the Potency result is “inactive”.

`O=C(OCC#CCSc1nnc(-c2cccc3ccccc23)o1)c1ccc(F)cc1F`: the Potency result is “inactive”. To `N#Cc1ccccc1S(=O)(=O)N[C@H]1CO[C@H]2[C@@H]1OC[C@H]2OC(=O)Nc1ccc(Oc2ccccc2)cc1` belongs 7.39 µM (active); to `COc1ccc(C(=O)Nc2ccc(C(=O)OCc3cc(=O)n4nc(C5CC5)sc4n3)cc2)cc1`, “inactive”; to `Cc1ncccc1OCC1CN(Cc2cccc(C(F)(F)F)c2)C(=O)c2c(ccnc2-c2ccc(OCC(=O)O)cc2)O1` (stereo not given), “inactive”.

On to `O=C1OCC2=C1C(c1cccc(Cl)c1)CC(=O)N2c1ccc(C(F)(F)F)cc1` (stereo not given), for which the Potency result is “inactive”.

Consider `C=CC(C)(C)c1[nH]c2ccccc2c1C1=C(O)C(=O)C(c2c[nH]c3c(CC=C(C)C)cccc23)=C(O)C1=O`, for which the Potency result was “inactive”. Consider `O=C(Nc1ccccc1)c1ccc2c(O)c(S(=O)(=O)c3ccc(Cl)cc3)c(=O)[nH]c2c1`, for which the Potency result is “inactive”. The result for `O=C(Nc1ccc(C(=O)OCc2cc(=O)n3nc(C4CC4)sc3n2)cc1)c1ccc(F)cc1` reads “inactive”; that for `Cc1cn2c(=O)cc(COC(=O)c3ccc(NC(=O)c4ccc(C(C)(C)C)cc4)cc3)nc2s1`, “inactive”; that for `CN(CC(=O)N(Cc1ccc(C2CCCCC2)cc1)c1ccc(C(=O)O)cc1)S(=O)(=O)c1c(F)c(F)c(F)c(F)c1F`, 7.39 µM (active).

Regarding `O=C(O)COc1ccc(-c2nccc3c2C(=O)N(Cc2ccccc2)CC(COc2ccc4cccnc4c2)O3)cc1` (stereo not given), the Potency entry was “inactive”. The result for `CC1(C(=O)O)NCCc2cc(O)c(O)cc21` (stereo not given) reads “inactive”.

Regarding `CCOc1ccc(C2C(=O)N(C3CCCCC3)CC(=O)N2Cc2ccc(F)cc2)cc1OC` (stereo not given), the Potency was 8.29 µM (active). Consider `O=C(CNC(=O)c1ccccc1F)OCc1cc(=O)n2nc(C3CCCCC3)sc2n1`, for which the Potency entry was “inactive”.

In the case of `O=C(Nc1ccccc1C(=O)OCc1cc(=O)n2c3c(sc2n1)CCCC3)c1ccc(Cl)cc1`, the Potency entry was “inactive”. On to `O=C(O)c1nc2cc(Cl)c(Cl)cc2[nH]c1=O`, for which the Potency result was “inactive”. The result for `CC(NC(=O)C1CCN(S(=O)(=O)c2ccc3nc4c(c(C(=O)O)c3c2)CCCC4)CC1)c1ccccc1` (stereo not given) reads “inactive”.
